Results reported in ChEMBL document CHEMBL1961873, “Compounds: GSK PKIS; Assays: Nanosyn kinase panel” (2012).

What was measured:
[1] = target: T1, Tyrosine-protein kinase receptor TYRO3 (Homo sapiens) (UniProt Q06418); conditions: at 1 µM
T1 sequence (whole entry): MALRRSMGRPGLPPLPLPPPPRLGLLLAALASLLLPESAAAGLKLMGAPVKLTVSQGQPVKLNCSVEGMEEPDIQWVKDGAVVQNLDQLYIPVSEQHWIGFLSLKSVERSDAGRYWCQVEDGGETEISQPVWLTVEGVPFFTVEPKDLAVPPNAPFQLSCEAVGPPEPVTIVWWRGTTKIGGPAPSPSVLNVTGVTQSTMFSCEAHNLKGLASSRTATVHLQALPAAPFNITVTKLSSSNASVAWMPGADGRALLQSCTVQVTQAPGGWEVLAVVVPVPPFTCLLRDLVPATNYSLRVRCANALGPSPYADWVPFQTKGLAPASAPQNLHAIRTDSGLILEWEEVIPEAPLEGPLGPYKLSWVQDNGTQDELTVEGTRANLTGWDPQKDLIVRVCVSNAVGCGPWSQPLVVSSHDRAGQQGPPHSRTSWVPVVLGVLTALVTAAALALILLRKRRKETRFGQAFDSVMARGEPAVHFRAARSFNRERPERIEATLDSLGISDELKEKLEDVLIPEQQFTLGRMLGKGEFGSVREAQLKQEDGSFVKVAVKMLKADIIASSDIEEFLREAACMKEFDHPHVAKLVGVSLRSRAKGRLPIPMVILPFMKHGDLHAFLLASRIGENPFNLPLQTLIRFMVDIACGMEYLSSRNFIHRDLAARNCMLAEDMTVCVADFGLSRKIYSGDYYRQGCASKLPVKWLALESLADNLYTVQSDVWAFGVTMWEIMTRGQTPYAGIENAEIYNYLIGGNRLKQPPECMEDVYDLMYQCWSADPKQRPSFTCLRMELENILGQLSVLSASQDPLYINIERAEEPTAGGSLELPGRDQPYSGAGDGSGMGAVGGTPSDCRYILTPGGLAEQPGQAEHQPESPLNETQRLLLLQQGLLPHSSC

[2] = target: Tyrosine-protein kinase Yes (Homo sapiens) (UniProt P07947); conditions: at 0.1 µM
[3] = target: Tyrosine-protein kinase Yes (Homo sapiens) (UniProt P07947); conditions: at 1 µM
[4] = target: T2, Tyrosine-protein kinase ZAP-70 (Homo sapiens) (UniProt P43403); conditions: at 0.1 µM
T2 sequence (whole entry): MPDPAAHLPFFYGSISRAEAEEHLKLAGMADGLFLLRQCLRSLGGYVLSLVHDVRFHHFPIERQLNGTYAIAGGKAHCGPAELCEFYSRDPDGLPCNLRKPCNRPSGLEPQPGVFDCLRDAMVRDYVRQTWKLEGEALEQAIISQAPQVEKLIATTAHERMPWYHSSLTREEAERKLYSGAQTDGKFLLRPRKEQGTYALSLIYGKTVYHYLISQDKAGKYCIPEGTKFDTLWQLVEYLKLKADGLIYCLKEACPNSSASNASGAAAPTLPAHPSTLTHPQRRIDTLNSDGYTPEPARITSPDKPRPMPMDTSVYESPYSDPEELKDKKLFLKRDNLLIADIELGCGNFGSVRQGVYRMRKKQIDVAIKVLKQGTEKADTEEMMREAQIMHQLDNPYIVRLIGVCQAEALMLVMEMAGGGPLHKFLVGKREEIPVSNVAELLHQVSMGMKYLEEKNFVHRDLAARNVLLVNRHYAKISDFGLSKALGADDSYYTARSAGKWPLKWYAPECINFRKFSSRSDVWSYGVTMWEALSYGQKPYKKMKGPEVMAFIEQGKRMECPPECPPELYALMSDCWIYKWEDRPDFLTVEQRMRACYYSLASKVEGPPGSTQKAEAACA

[5] = target: T2, Tyrosine-protein kinase ZAP-70 (Homo sapiens); conditions: at 1 µM
[6] = target: Serine/threonine-protein kinase B-raf (Homo sapiens) (UniProt P15056); conditions: at 0.1 µM
[7] = target: Serine/threonine-protein kinase B-raf (Homo sapiens) (UniProt P15056); conditions: at 1 µM
[8] = tested on: Serine/threonine-protein kinase B-raf (Homo sapiens), P15056 [V600E]; conditions: at 0.1 µM
[9] = tested on: Serine/threonine-protein kinase B-raf (Homo sapiens), P15056 [V600E]; conditions: at 1 µM
[10] = target: RAF proto-oncogene serine/threonine-protein kinase (Homo sapiens) (UniProt P04049); conditions: at 0.1 µM
[11] = target: RAF proto-oncogene serine/threonine-protein kinase (Homo sapiens) (UniProt P04049); conditions: at 1 µM
[12] = target: T3, Interleukin-1 receptor-associated kinase 4 (Homo sapiens) (UniProt Q9NWZ3); conditions: at 0.1 µM
T3 sequence (whole entry): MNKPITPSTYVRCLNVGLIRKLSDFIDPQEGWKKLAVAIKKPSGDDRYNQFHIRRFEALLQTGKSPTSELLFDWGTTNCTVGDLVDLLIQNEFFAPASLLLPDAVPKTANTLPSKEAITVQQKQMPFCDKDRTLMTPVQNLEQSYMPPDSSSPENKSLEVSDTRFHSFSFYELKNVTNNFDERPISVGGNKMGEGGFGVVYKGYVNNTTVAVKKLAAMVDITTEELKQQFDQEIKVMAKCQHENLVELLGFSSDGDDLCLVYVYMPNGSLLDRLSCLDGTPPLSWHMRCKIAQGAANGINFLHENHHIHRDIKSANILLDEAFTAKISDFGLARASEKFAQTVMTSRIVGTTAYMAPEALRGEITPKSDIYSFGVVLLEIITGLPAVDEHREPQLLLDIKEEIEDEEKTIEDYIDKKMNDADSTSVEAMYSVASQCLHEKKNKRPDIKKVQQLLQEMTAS

[13] = target: T3, Interleukin-1 receptor-associated kinase 4 (Homo sapiens); conditions: at 1 µM
[14] = target: Leucine-rich repeat serine/threonine-protein kinase 2 (Homo sapiens) (UniProt Q5S007); conditions: at 0.1 µM
[15] = target: Leucine-rich repeat serine/threonine-protein kinase 2 (Homo sapiens) (UniProt Q5S007); conditions: at 1 µM
[16] = tested on: Leucine-rich repeat serine/threonine-protein kinase 2 (Homo sapiens), Q5S007 [G2019S]; conditions: at 0.1 µM
[17] = tested on: Leucine-rich repeat serine/threonine-protein kinase 2 (Homo sapiens), Q5S007 [G2019S]; conditions: at 1 µM

Sequence of RAF proto-oncogene serine/threonine-protein kinase (Homo sapiens) (P04049 whole entry): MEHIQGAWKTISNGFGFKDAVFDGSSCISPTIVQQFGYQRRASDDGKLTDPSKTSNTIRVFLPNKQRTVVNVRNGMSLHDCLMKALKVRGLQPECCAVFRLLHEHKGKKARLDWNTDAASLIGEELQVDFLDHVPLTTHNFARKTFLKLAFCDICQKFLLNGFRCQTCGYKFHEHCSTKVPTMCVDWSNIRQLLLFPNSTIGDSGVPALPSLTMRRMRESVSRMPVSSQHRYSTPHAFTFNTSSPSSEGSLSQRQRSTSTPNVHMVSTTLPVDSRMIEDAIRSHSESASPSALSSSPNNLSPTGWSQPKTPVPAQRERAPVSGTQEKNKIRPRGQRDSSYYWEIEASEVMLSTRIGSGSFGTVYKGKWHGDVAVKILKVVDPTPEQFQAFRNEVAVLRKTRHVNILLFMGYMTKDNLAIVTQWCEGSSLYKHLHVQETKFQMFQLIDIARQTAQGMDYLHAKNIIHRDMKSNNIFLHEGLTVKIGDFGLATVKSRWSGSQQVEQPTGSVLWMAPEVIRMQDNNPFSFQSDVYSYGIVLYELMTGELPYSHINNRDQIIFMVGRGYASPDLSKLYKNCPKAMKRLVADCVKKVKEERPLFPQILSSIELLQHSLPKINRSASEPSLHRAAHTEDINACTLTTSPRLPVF
Sequence of Leucine-rich repeat serine/threonine-protein kinase 2 (Homo sapiens) (Q5S007 whole entry): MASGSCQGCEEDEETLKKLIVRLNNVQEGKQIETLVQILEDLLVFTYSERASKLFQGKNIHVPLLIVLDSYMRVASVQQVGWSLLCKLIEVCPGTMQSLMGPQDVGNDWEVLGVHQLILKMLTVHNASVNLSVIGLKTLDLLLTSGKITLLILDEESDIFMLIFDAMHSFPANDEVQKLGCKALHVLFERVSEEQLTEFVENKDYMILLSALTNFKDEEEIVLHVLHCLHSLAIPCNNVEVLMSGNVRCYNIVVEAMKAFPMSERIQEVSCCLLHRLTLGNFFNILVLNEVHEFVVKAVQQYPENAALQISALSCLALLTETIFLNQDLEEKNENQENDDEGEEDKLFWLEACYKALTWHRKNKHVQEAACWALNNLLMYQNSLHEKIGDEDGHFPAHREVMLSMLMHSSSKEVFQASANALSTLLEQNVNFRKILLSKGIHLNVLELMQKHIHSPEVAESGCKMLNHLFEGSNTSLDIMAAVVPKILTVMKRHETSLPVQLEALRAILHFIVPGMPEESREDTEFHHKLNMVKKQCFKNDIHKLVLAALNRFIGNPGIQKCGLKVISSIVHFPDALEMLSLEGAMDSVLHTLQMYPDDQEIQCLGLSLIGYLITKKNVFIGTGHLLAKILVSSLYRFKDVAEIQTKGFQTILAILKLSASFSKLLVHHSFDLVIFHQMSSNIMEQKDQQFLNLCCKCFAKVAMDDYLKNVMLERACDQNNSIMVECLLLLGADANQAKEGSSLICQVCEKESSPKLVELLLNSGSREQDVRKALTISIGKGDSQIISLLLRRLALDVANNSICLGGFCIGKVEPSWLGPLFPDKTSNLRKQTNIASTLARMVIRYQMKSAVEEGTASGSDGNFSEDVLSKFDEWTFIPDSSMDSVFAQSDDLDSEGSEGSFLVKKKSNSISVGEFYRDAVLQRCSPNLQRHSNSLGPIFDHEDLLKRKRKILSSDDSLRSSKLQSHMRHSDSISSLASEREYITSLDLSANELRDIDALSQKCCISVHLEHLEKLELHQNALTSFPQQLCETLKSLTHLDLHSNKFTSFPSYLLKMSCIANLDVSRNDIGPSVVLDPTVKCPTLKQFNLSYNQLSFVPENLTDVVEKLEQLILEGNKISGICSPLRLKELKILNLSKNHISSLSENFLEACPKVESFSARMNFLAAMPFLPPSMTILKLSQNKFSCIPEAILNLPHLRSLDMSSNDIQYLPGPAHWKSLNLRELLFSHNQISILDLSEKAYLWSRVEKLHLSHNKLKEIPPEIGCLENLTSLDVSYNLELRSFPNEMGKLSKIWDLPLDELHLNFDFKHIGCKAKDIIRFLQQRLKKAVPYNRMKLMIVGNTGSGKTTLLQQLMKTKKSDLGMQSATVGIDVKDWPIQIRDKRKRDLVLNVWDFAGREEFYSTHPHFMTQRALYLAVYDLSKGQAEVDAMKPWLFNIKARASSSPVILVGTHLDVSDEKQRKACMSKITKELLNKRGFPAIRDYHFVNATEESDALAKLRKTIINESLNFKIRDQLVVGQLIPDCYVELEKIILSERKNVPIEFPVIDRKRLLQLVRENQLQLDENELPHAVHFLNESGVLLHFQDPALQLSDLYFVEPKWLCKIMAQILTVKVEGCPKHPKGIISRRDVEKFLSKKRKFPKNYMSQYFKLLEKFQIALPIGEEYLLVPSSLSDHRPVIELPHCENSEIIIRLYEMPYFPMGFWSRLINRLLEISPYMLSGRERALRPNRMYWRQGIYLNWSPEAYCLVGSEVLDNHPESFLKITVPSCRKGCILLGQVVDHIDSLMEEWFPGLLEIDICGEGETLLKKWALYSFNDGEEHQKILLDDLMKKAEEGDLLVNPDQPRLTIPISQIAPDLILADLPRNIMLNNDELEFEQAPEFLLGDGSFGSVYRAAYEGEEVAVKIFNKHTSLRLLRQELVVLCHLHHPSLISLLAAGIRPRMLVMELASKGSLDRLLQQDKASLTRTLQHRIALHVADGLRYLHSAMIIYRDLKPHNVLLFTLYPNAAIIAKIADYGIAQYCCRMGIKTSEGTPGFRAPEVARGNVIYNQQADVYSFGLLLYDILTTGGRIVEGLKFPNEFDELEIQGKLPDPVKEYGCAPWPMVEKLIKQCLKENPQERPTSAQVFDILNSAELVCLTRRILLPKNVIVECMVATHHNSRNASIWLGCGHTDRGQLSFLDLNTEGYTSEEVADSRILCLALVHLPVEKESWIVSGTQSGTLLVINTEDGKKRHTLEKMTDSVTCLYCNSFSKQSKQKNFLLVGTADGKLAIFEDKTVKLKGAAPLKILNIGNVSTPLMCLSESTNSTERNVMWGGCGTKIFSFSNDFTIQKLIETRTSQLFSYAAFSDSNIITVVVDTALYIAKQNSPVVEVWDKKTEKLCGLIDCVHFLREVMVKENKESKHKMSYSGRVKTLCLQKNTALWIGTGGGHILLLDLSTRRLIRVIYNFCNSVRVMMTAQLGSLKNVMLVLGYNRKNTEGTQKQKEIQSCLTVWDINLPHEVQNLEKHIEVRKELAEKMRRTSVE
Sequence of Leucine-rich repeat serine/threonine-protein kinase 2 (Homo sapiens), Q5S007 [G2019S] (Q5S007 whole entry G2019S): as the sequence (Q5S007 whole entry) above, with G2019S counted along it
Sequence of Serine/threonine-protein kinase B-raf (Homo sapiens) (P15056 whole entry): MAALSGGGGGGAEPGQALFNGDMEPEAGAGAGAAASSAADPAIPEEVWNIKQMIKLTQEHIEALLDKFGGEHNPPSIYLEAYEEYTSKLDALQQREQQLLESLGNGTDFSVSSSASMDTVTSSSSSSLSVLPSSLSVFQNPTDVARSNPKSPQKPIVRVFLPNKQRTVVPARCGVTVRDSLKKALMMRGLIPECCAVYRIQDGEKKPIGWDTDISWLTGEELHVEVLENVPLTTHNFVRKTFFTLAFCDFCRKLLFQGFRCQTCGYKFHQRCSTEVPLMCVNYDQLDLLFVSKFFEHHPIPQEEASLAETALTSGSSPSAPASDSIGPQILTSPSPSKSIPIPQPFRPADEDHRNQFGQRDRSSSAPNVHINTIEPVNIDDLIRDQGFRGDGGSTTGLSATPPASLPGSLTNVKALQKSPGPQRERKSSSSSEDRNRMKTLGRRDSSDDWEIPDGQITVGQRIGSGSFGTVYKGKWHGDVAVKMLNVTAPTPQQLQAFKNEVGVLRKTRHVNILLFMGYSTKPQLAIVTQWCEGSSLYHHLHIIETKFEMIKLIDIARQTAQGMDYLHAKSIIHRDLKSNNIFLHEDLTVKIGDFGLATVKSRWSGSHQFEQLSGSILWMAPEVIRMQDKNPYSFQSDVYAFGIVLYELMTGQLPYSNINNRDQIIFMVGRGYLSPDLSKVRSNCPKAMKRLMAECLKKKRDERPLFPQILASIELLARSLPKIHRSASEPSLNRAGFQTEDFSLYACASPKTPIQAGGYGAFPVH
Sequence of Serine/threonine-protein kinase B-raf (Homo sapiens), P15056 [V600E] (P15056 whole entry V600E): as the sequence (P15056 whole entry) above, with V600E counted along it
Sequence of Tyrosine-protein kinase Yes (Homo sapiens) (P07947 2-543 limits assumed): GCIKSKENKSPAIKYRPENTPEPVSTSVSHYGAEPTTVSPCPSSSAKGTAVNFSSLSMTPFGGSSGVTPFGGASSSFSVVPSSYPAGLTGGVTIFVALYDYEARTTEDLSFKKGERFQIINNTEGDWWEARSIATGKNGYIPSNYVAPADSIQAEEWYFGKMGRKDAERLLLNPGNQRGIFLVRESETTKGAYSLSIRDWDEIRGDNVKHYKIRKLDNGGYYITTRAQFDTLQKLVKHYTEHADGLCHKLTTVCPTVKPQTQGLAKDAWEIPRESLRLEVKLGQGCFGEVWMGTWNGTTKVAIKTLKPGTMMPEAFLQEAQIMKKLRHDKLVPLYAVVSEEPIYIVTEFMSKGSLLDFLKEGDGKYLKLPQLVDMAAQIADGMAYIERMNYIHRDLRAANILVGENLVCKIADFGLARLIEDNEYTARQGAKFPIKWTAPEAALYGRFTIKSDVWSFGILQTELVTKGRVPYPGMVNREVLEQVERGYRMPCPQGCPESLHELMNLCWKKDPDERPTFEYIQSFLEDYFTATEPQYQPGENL

| Structure (SMILES) | inhibition [1] [%] | inhibition [2] [%] | inhibition [3] [%] | inhibition [4] [%] | inhibition [5] [%] | inhibition [6] [%] | inhibition [7] [%] | inhibition [8] [%] | inhibition [9] [%] | inhibition [10] [%] | inhibition [11] [%] | inhibition [12] [%] | inhibition [13] [%] | inhibition [14] [%] | inhibition [15] [%] | inhibition [16] [%] | inhibition [17] [%] |
| --- | --- | --- | --- | --- | --- | --- | --- | --- | --- | --- | --- | --- | --- | --- | --- | --- | --- |
| COc1ccc(-c2coc3ncnc(N)c23)cc1 | 0.37 | 1.25 | 2.89 | 0.06 | 4.55 | 4.66 | 7.42 | 6.07 | 6.81 | 2.99 | 4.1 | 0.41 | 1.48 | 3.62 | 6.4 | 4.35 | 7.19 |
| COc1ccccc1Nc1ncc(-c2ccccc2)o1 | 2.12 | 2.01 | 6.48 | 0.73 | 4.36 | 6.58 | 7.19 | 4.73 | 3.58 | 3.32 | 1.9 | 2.31 | 2.99 | 4.53 | 8.57 | 6.36 | 11.3 |
| CCn1c(-c2nonc2N)nc2c(C#CC(C)(C)O)nc(OC[C@@H](N)c3ccccc3)cc21 | 0.45 | 0.68 | 0.4 | -0.65 | -0.38 | -0.61 | 3.45 | -0.86 | 3.32 | -1.41 | 3.8 | -2.13 | 0.37 | 2.04 | 8.46 | 2.34 | 19.7 |
| CS(=O)(=O)Nc1ccc(N/C=C2\C(=O)Nc3ccccc32)cc1 | 6.06 | -1.31 | 10.4 | -3.14 | -2.93 | -2.74 | -2.55 | -3.06 | -2.04 | -5.04 | -2.68 | -0.49 | -0.15 | 1.31 | 18.1 | 5.01 | 31.3 |
| Cc1ccc(NC(=O)c2ccnc(N3CCCC3)c2)cc1-c1ccc(C(=O)NCC2CC2)cc1 | 1.97 | 2.17 | 3.08 | -2.27 | 0.03 | 8.24 | 14.7 | 7.57 | 15 | 4.02 | -6.49 | -0.18 | 2.34 | 1.63 | 6.13 | 4.42 | 7.81 |
| CCn1c(-c2nonc2N)nc2cncc(C(=O)N3CC[C@H](N)C3)c21 | 6.78 | 1.84 | 5.96 | -1.89 | -1.69 | 6.39 | 7.03 | 7.1 | 6.82 | 12.6 | 3.85 | 2.88 | 2.25 | 4.57 | 14.5 | 7.16 | 29.5 |
| COc1cccc(-n2ncc3c(N/N=C/c4cccc(F)c4)ncnc32)c1 | 8.11 | 6.17 | 31 | -0.37 | -0.02 | 4.04 | 5.91 | 3.95 | 5.71 | 0.69 | -6.84 | 3.28 | 1.56 | -3.46 | -0.49 | 0.79 | 2.23 |
| N#Cc1c(NC(=O)c2cccc3ccccc23)sc2c1CCCC2 | 2.06 | 3.08 | 2.43 | 2.19 | 4.42 | 4.29 | 5.63 | 4.43 | 5.4 | -0.45 | 3.48 | 2.64 | 1.05 | 1.35 | 2.73 | 1.99 | 3.65 |
| CCCN1CCC(Oc2cc(Nc3nc(Nc4cccc(F)c4C(N)=O)c4cc[nH]c4n3)c(OC)cc2Cl)CC1 | 1.14 | 1.16 | 1.57 | -1.5 | 0.24 | 2.31 | 24.1 | 1.35 | 23.7 | -1.14 | 5.41 | -2.83 | 2.25 | 11.5 | 19.6 | 12.8 | 55.9 |
| CS(=O)(=O)CCNCc1ccc(-c2ccc3ncnc(Nc4ccc(OCc5ccccc5)c(Cl)c4)c3c2)o1 | 2.01 | 7.69 | 39.4 | -7.6 | -0.02 | 0.1 | 1.24 | 1.67 | 1.38 | -1.06 | -1.69 | 0.4 | 0.86 | 2.66 | 7.97 | 4.51 | 7.5 |
| O=C1NC(=O)C(c2ccccc2Cl)=C1Nc1cccc(O)c1 | 1.2 | 1.06 | -1.97 | 1.65 | 0.4 | 3.05 | 3.21 | 3.01 | 2.95 | 4.73 | -0.43 | -2 | 1.87 | 4.27 | 13.2 | 3.28 | 14.6 |
| CCN1CCC(CC(=O)Nc2n[nH]c3nc(-c4cccs4)c(Br)cc23)CC1 | 0.12 | -2.01 | 2.56 | -3.15 | -1.71 | -3.34 | -4.88 | -3.29 | -4.51 | 3.42 | 1.23 | -3.96 | -0.76 | -0.41 | 2.42 | 0.89 | 2.44 |
| COc1cc2ncn(-c3cc(OCc4ccccc4C(F)(F)F)c(C(N)=O)s3)c2cc1OC | 10.3 | 1.77 | 7.91 | -2.01 | -1.32 | 5.82 | 4.85 | 3.47 | 3.52 | 1.99 | -0.64 | 1.2 | 1.85 | 1.63 | 16.1 | 5.35 | 40.1 |
| O=C1NC(=O)C(N2CCc3ccccc32)=C1c1ccc(Cl)cc1 | 3.19 | 0.13 | 1.35 | 3.14 | 4.58 | 6 | 7.8 | 6.55 | 6.79 | 0.98 | 0.17 | 3.05 | 1.81 | 3.88 | 8.75 | 4.99 | 10.7 |
| Nc1nc(-c2ccccn2)c(-c2ccc3ncccc3n2)s1 | 2.67 | -0.44 | 0.23 | 0.82 | 0.6 | 3.55 | 7.22 | 3.63 | 5.74 | 2.42 | 2.42 | -3.29 | 1.27 | 2.15 | 4.38 | 1.86 | 5.88 |
